Experimental data published in PubChem BioAssay (NCATS).
Results filed as inconclusive are left out. Where a call stands in place of a potency, no number is given. The source made the active and inactive calls. Unless noted, calls follow the shape of the full dose curve.

How the values were obtained:
[1] = qHTS for Inhibitors of the Functional Ribonucleoprotein Complex (vRNP) of Lassa (LASV) Arenavirus: LASV Primary Screen - GLuc reporter signal (AID 1347082; calls by dose curve; tested in HEK293 reporter line; also: nearly all actives have a fitted effect of over 60% in size; also: potency is read from the fitted curve at half-maximal effect)
[2] = qHTS for Inhibitors of the Functional Ribonucleoprotein Complex (vRNP) of Lassa (LASV) Arenavirus: Viability assay - alamar blue signal for LASV Primary Screen (AID 1347083; calls by dose curve; tested in HEK293 reporter line; also: nearly all actives have a fitted effect of over 80% in size; also: potency is read from the fitted curve at half-maximal effect)
[3] = qHTS for Inhibitors of the Functional Ribonucleoprotein Complex (vRNP) of Lymphocytic Choriomeningitis Arenaviruses (LCMV): Viability assay - alamar blue signal for LCMV Primary Screen (AID 1347085; calls by dose curve; tested in HEK293 reporter line; also: nearly all actives have a fitted effect of over 80% in size; also: potency is read from the fitted curve at half-maximal effect)
[4] = target: Nucleoprotein (Lymphocytic choriomeningitis virus (strain Armstrong)) (UniProt P09992); test: qHTS for Inhibitors of the Functional Ribonucleoprotein Complex (vRNP) of Lymphocytic Choriomeningitis Arenaviruses (LCMV): LCMV Primary Screen - GLuc reporter signal (AID 1347086); also: nearly all actives have a fitted effect of over 70% in size; also: potency is read from the fitted curve at half-maximal effect
[5] = Primary qHTS to identify inhibitors of SARS-CoV-2 cell entry (AID 1645846); details: activity change, negative = inhibition: at 57.1 µM (top of the series) unless noted; also: nearly all actives have a fitted effect of over 45% in size; also: potency is read from the fitted curve at half-maximal effect
How it was run: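 Luminescence readout (Bright-Glo luciferase) 48 h after pseudoparticle addition. HEK293-ACE2 cells, 1500/well; compound pre-incubation 1 h; Normalized to spike PP and bald PP.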

[6] = Cell Viability - BJ (AID 421); details: BJ fibroblast viability, qHTS;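 also: potency is read from the fitted curve at half-maximal effect; cells exposed to compound for 40 hours at 37 °C before readout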
How it was run: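 Luminescent ATP signal (CellTiter-Glo, 20 min at room temperature) served as the read-out of viable BJ cells after 40 hours of compound treatment. Responses were scaled between DMSO and 100 uM tamoxifen, and AC50 values were obtained by Hill modeling.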

[7] = MultiTox-Fluor Cytotoxicity Assay - LYMP1-003 - Dead Cells (AID 961; active = well fitted curve in the direction sought with a large enough effect; an effect the other way counts as inactive or inconclusive; also: nearly all actives have a fitted effect of over 70% in size; also: potency is read from the fitted curve at half-maximal effect)
How it was run: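 Human lymphoblastoid LYMP1-003 cells (2500/well) were treated with compounds for 16 hr at 37 C in complete medium. Dead-cell protease release was read by bis-AAF-R110 fluorescence (Ex/Em 485/520). AC50 came from Hill fits, normalized to DMSO and 15 uM tetraoctylammonium bromide.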

[8] = qHTS assay for small molecule agonists of the antioxidant response element (ARE) signaling pathway measured by Nrf2-dependant transcriptional activity - cell viability counter screen (AID 720653; active = well fitted curve in the direction sought with a large enough effect in the repeat runs; an effect the other way counts as inactive or inconclusive; also: potency is read from the fitted curve at half-maximal effect); details: ARE-bla HepG2 viability, CellTiter-Glo ATP luminescence, 16 h; max response: stronger effect = lower value
How it was run: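 ARE-bla HepG2 cells (2,000/well) rested 5 hrs at 37C/5% CO2, then exposed to compounds in DMSO for 16 hrs. Viability was read in the same wells as intracellular ATP by luminescence, 30 min at room temperature after reagent addition.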

[9] = Validation screen for inhibitors of Lassa infection (AID 463096)
[10] = Inducers of the Endoplasmic Reticulum Stress Response (ERSR) in human glioma: Validation (AID 504836; active = well fitted curve in the direction sought with a large enough effect; an effect the other way counts as inactive or inconclusive)
How it was run: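 Stably transfected U87-MG human glioma cells carrying a GRP78-based luminescent sensor were seeded at 1000 cells/well, pin-dosed with compounds and incubated 16 h. Luciferase reagent was then added, and end-point luminescence was read after 10 min at room temperature.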

[11] = target: Alpha-galactosidase (Coffea arabica) (UniProt Q42656); test: Counterscreen for Glucocerebrosidase Inhibitors: qHTS Assay for Coffee Bean alpha-Galactosidase at pH 4.5 (AID 957; active = well fitted curve in the direction sought with a large enough effect; an effect the other way counts as inactive or inconclusive)
How it was run: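 Fluorogenic qHTS at pH 4.5 (citrate buffer with Tween-20): 2 nM enzyme, 80 uM 4-MU-alpha-galactoside substrate, compound titrated 0.7 nM to 77 uM, 20 min room temperature. Glycine/NaOH stop; 4-MU read Ex 365/Em 440; Hill-equation AC50 against no-enzyme and enzyme controls.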

[12] = target: Alpha-galactosidase (Coffea arabica) (UniProt Q42656); test: Counterscreen for Glucocerebrosidase Inhibitors: qHTS Assay for Coffee Bean alpha-Galactosidase at pH 5.9 (AID 998; active = well fitted curve in the direction sought with a large enough effect; an effect the other way counts as inactive or inconclusive)
How it was run: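 In 50 mM citric acid pH 5.9 with 0.005% Tween-20, coffee bean enzyme hydrolyses 80 uM 4-MU alpha-D-galactopyranoside over 20 min at RT. Activity is normalized to controls; AC50 comes from Hill-modelled concentration-response data.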

[13] = target: M-phase phosphoprotein 8 (Homo sapiens) (UniProt Q99549); test: qHTS Validation Assay for Inhibitors for MPP8 Chromodomain Interactions with Methylated Histone Tails (AID 488949; active = well fitted curve in the direction sought with a large enough effect; an effect the other way counts as inactive or inconclusive; also: nearly all actives have a fitted effect of over 55% in size; also: potency is read from the fitted curve at half-maximal effect;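 as to activity change, negative = inhibition: AlphaScreen signal from MPP8 chromodomain bound to biotinylated H3K9me3 peptide; top concentration of the series differs between compounds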)
How it was run: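 MPP8 (50 nM) was preincubated with biotinylated H3(1-18)K9me3 peptide (50 nM) in PBS pH 7.4, 0.01% Tween-20 for 30 min at room temperature, then with compounds for 30 min; binding was detected by AlphaScreen.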

[14] = qHTS assay for small molecule agonists of the antioxidant response element (ARE) signaling pathway (AID 651741; active = well fitted activation curve with a large enough effect in the signal ratio; the % refers to the signal ratio; also: potency is read from the fitted curve at half-maximal effect)
How it was run: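 Reporter: beta-lactamase under ARE, stably in HepG2. Exposure: 16 h, 37 C, compounds delivered in DMSO by pin tool after 5 h cell preincubation. Readout: FRET substrate fluorescence after 2 h at RT.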

[15] = target: Nuclear receptor subfamily 1 group I member 3 (Homo sapiens) (UniProt Q14994); test: Primary qHTS for antagonist of constitutive androstane receptor (CAR) against the NCATS DSHEA and TCM libraries (AID 1794836; active = well fitted curve in the direction sought with a large enough effect; an effect the other way counts as inactive or inconclusive)
How it was run: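 HepG2 cells stably carrying hCAR and a CYP2B6 luciferase reporter (2,500 cells/well) attached for 5 h, then received compounds with 48 uM CITCO for 24 h at 37C. ONE-Glo luminescence read antagonism; CellTiter-Fluor (405/540 nm) gave viability.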

[16] = target: Arylsulfatase A (Homo sapiens) (UniProt P15289); test: qHTS screen for enhancers of Arylsulfatase A (ASA1): LOPAC Validation Assay (AID 720538; active = well fitted curve in the direction sought with a large enough effect; an effect the other way counts as inactive or inconclusive)
How it was run: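 SV40-transformed skin fibroblasts from an MLD patient (ASA-I179S) were treated with compounds for 48h at 37 degree C, then lysed with 0.5mM pNCS final substrate for 14h at room temperature; NaOH stop, fluorescence read (Ex=525 nm; Em=598 nm).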

Chain of Alpha-galactosidase (Coffea arabica) (Q42656 whole entry, looked up): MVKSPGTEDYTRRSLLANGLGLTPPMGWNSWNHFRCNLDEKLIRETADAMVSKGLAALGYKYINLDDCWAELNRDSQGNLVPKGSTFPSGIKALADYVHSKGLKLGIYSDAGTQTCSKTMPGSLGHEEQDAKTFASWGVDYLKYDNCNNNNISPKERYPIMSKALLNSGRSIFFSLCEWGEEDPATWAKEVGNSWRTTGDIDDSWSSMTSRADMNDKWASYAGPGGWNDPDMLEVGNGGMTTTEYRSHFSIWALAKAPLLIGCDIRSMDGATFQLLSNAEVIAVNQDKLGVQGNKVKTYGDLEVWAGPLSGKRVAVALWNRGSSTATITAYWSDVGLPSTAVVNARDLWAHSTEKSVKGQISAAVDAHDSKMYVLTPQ
Chain of Nuclear receptor subfamily 1 group I member 3 (Homo sapiens) (Q14994 whole entry, looked up): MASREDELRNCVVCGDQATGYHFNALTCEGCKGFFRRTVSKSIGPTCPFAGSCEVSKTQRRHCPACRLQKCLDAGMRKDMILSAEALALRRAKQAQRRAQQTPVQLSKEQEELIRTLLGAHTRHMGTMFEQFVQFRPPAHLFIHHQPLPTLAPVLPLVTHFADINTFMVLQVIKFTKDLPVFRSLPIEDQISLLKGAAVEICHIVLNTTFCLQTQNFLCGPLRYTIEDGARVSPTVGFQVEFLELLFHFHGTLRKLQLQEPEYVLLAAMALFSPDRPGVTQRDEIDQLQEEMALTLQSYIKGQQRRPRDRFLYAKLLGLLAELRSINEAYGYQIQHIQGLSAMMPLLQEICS
Chain of Nucleoprotein (Lymphocytic choriomeningitis virus (strain Armstrong)) (P09992 whole entry, looked up): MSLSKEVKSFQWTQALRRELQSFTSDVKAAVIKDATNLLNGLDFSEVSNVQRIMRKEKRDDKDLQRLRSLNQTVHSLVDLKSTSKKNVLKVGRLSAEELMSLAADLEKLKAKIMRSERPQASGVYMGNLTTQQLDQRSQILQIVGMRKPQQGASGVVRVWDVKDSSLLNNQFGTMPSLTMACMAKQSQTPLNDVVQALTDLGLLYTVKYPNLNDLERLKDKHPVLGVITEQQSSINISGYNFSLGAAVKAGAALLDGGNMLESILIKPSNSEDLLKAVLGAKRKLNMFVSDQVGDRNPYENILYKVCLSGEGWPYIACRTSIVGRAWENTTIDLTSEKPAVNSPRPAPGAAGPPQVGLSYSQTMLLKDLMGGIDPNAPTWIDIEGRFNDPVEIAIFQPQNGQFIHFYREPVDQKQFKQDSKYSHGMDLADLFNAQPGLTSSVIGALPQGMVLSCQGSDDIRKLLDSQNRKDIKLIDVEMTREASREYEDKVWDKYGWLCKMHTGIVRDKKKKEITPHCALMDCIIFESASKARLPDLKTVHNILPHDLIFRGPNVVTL
Chain of M-phase phosphoprotein 8 (Homo sapiens) (Q99549 whole entry, looked up): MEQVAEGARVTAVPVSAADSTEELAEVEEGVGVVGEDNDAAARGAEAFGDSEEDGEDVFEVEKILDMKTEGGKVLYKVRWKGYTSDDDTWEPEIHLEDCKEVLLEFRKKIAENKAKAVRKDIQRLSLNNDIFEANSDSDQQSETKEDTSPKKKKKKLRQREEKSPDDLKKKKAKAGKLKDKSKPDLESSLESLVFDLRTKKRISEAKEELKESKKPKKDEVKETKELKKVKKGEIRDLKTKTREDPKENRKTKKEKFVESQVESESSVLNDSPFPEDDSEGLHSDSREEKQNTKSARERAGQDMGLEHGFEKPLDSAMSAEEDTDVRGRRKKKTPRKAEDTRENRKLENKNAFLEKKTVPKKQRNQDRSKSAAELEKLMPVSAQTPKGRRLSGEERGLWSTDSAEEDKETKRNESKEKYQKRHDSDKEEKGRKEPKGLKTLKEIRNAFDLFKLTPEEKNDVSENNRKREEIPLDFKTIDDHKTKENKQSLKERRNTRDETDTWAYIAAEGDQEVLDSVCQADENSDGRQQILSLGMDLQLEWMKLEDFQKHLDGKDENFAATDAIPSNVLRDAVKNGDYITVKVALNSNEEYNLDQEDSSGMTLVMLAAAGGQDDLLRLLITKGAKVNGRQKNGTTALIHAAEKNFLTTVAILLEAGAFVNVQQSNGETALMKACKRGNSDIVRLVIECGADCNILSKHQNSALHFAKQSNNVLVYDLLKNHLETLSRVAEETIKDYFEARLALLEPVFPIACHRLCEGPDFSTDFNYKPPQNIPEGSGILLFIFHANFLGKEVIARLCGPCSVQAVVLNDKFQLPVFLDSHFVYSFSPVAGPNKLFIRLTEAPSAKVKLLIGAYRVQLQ
Chain of Arylsulfatase A (Homo sapiens) (P15289 whole entry, looked up): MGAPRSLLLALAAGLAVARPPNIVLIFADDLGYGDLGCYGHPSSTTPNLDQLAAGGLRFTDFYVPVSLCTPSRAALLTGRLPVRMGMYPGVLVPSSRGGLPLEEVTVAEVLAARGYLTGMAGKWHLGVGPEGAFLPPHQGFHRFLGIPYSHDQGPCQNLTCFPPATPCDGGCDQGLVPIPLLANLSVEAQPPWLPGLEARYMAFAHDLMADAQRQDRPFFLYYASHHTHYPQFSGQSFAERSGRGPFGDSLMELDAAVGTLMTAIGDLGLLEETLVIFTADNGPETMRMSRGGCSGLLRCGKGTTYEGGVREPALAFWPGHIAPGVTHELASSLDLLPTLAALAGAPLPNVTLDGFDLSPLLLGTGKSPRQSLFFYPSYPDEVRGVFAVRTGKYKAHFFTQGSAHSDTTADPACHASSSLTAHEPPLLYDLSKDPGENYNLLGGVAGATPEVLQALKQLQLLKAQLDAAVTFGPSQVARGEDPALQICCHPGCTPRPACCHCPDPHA

SMILES: c1ccc(CNc2nc(NCc3ccccc3)c3ccccc3n2)cc1
- Potency [1]: 19.3 µM (active)
- Potency [2]: 24.3 µM (active)
- Potency [3]: 24.3 µM (active)
- Potency [4]: 3.85 µM (active)
- Potency [5]: 22.4 µM (active)

SMILES: Cc1nc(C(=O)NCC(=O)O)c(O)c2ccc(Oc3ccccc3)cc12
- Potency [1]: inactive
- Potency [2]: inactive
- Potency [3]: inactive
- Potency [4]: inactive
- activity change, negative = inhibition [5]: -9.8%

SMILES: CC(C)COC(=O)c1ccccc1C(=O)OCC(C)C
- Potency [6]: > 92 µM (inactive)
- Potency [7]: inactive
- max response [8]: 7.97% (inactive)
- Potency [1]: inactive
- Potency [2]: inactive
- Potency [3]: inactive
- Potency [4]: inactive

SMILES: CCCCCCCCCC[Si](C)(C)CCC(=O)NC(Cc1ccc(C)cc1)c1ccccc1 (centres undefined)
- Potency [9]: inactive
- outcome [10]: inactive
- Potency [1]: inactive
- Potency [2]: inactive
- Potency [3]: inactive
- Potency [4]: inactive

SMILES: Cc1ccc(C(=O)N(CCCN)[C@@H](c2oc3cc(Cl)ccc3c(=O)c2Cc2ccccc2)C(C)C)cc1
- Potency [1]: inactive
- Potency [2]: inactive
- Potency [3]: inactive
- Potency [4]: inactive
- activity change, negative = inhibition [5]: -98.4%

SMILES: Oc1ccccc1O
- outcome [11]: inactive
- Potency [7]: 12.6 µM (active)
- outcome [12]: inactive
- Potency [9]: inactive
- Potency [13]: 79.4 µM (active)
- outcome [10]: inactive
- Potency [14]: 29.8 µM (active)
- Potency [1]: inactive
- Potency [2]: inactive
- Potency [3]: inactive
- Potency [4]: inactive

SMILES: O=C(O)/C=C/c1ccc(O)c(O)c1
- outcome [11]: inactive
- outcome [12]: inactive
- Potency [9]: inactive
- outcome [10]: inactive
- Potency [1]: inactive
- Potency [2]: inactive
- Potency [3]: inactive
- Potency [4]: inactive
- Potency [15]: inactive

SMILES: CNC(=O)Nc1ccc(-c2nc(N3CC4CCC(C3)O4)c3cnn(C4CCC5(CC4)OCCO5)c3n2)cc1
- Potency [1]: 0.0153 µM (active)
- Potency [2]: 0.0049 µM (active)
- Potency [3]: 0.0153 µM (active)
- Potency [4]: 0.0273 µM (active)
- activity change, negative = inhibition [5]: -83.7%

SMILES: O=S(=O)(O)c1ccc2cc(N=Nc3cc(S(=O)(=O)O)c4cccnc4c3O)ccc2c1
- Potency [1]: inactive
- Potency [2]: inactive
- Potency [3]: inactive
- Potency [4]: inactive
- Potency [5]: inactive

SMILES: C=C/C(C)=C/C/C=C(\C)CCC=C(C)C
- Potency [1]: inactive
- Potency [2]: inactive
- Potency [3]: inactive
- Potency [4]: inactive
- Potency [15]: inactive

SMILES: Oc1cc(O)cc(/C=C/c2ccc(O)c(O)c2)c1
- Potency [9]: inactive
- outcome [10]: inactive
- Potency [1]: inactive
- Potency [2]: inactive
- Potency [3]: inactive
- Potency [4]: inactive
- activity change, negative = inhibition [5]: -97.4%

SMILES: Cn1cnc(-c2cc3nccc(Oc4ccc(NC(=S)NC(=O)Cc5ccccc5)cc4F)c3s2)c1
- Potency [1]: inactive
- Potency [2]: inactive
- Potency [3]: inactive
- Potency [4]: inactive
- Potency [5]: 8.91 µM (active)

SMILES: CCCCCCCCCCCCCC(=O)OCC(O)CO (centres undefined)
- Potency [1]: inactive
- Potency [2]: inactive
- Potency [3]: inactive
- Potency [4]: inactive
- Potency [15]: inactive

SMILES: CCCCCCCCCC=O
- Potency [1]: inactive
- Potency [2]: inactive
- Potency [3]: inactive
- Potency [4]: inactive
- Potency [15]: inactive

SMILES: Nc1nc(N)c2nc(CNc3ccc(C(=O)NC(CCC(=O)O)C(=O)O)cc3)cnc2n1 (centres undefined)
- Potency [9]: inactive
- Potency [13]: inactive
- outcome [10]: inactive
- Potency [14]: 0.077 µM (active)
- Potency [16]: inactive
- Potency [8]: 0.0126 µM (active)
- Potency [1]: inactive
- Potency [2]: inactive
- Potency [3]: inactive
- Potency [4]: inactive

SMILES: O=C(O)CC1CCCc2ccccc2C1O (centres undefined)
- Potency [9]: inactive
- outcome [10]: inactive
- Potency [1]: inactive
- Potency [2]: inactive
- Potency [3]: inactive
- Potency [4]: inactive

SMILES: COc1cc([C@@H]2c3cc4c(cc3[C@H](O)C3COC(=O)[C@@H]32)OCO4)cc(OC)c1OC (some centres undefined)
- Potency [9]: inactive
- Potency [13]: inactive
- outcome [10]: inactive
- Potency [1]: inactive
- Potency [2]: inactive
- Potency [3]: inactive
- Potency [4]: inactive

SMILES: Oc1ccccc1Cl
- Potency [6]: > 92 µM (inactive)
- Potency [7]: inactive
- Potency [14]: inactive
- max response [8]: -1.76% (inactive)
- Potency [1]: inactive
- Potency [2]: inactive
- Potency [3]: inactive
- Potency [4]: inactive

SMILES: COC1=CC(=O)OC(CCc2ccc3c(c2)OCO3)C1 (centres undefined)
- Potency [6]: > 92 µM (inactive)
- Potency [7]: inactive
- Potency [14]: inactive
- max response [8]: -4.13% (inactive)
- Potency [1]: inactive
- Potency [2]: inactive
- Potency [3]: inactive
- Potency [4]: inactive
